Compounds with a hit are over-represented: about 0.52% of the library has one in this group of screens.
Sa growth 42C = S. aureus growth inhibition; S. aureus RN4220 growth, OD600, 20 h, 42 °C; hits give low values; relative growth, % (test concentration not listed); 0.53% of 170,000 active;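 active = relative growth at most 50% at the other temperature and 20+ points below 30 °C, or under 10% at both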
S aureus helic = blocks Staphylococcus aureus DNA helicase; 0.05% of 120,000 active; AID 485395; inhibition, % (test concentration not listed); purified S. aureus helicase, fluorescence unwinding assay; in the data active = inhibition above about 25%, passing the limit was not always enough;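 also: 0% = mean of negative control wells and 100% = mean of positive control wells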
An asterisk follows results filed as active; . = no result given; ! = not active in a repeat.

SMILES	Sa growth 42C	S aureus helic
O=C1NC(=O)C2C3C=CC(O3)C12 (centres undefined)	24.6	6.0
COc1cccc2c(CCN)c[nH]c12	107.5	-3.0
CCCCCCCCCCNCCC (tested in a mixture with another compound)	86.9	.
Cc1cnc(C(=O)Nc2ccc(Cl)cc2C(=O)c2ccccc2)cn1	102.3	-7.0
COP1(=S)/C(=C2/N(C)c3ccccc3C2(C)C)C=NN1C (centres undefined)	93.7	-4.0
CC(=O)N1CCCCC1c1cccnc1.O=[N+]([O-])O.[Ag] (centres undefined)	5.0*	6.0
CCOC(=O)c1c(C)n(Cc2ccccc2)c2ccc(O)cc12	100.2	4.0
Clc1ccc(CON=C(Cn2ccnc2)c2ccc(Cl)cc2Cl)c(Cl)c1	0.0*	.
COc1cc2c(cc1O)CC1c3c(c(OC)c(OC)c(OC)c3-2)CCN1C (centres undefined)	94.4	11.0
CCCCn1c(N)c(C(=O)NCCC)c2nc3ccccc3nc21	90.6	-2.0
CN1CC=C(c2c[nH]c3ccccc23)CC1	79.9	-5.0
CC1(c2ccc3c(c2)OCCO3)NC(=O)N(CN2CC=C(c3ccccc3)CC2)C1=O (centres undefined)	89.7	-2.0
Oc1cc(Cl)ccc1Oc1ccc(Cl)cc1Cl	-0.7*	.
O=S(=O)(c1ccc(Cl)cc1)N1CCCCC1c1cccnc1 (centres undefined)	80.7	3.0
N#CCCn1cc(C(=O)O)c(-c2ccc(Cl)cc2)n1	110.3	14.0
N#CCCn1cc(C(=O)Cn2cc(C(F)(F)F)ccc2=O)c2ccccc21	77.2	5.0
CN(C)CCC(=O)c1ccccc1	66.1	1.0
CN(C)[C@@H]1C(=O)C(C(N)=O)=C(O)[C@@]2(O)C(=O)C3=C(O)c4c(O)ccc(Cl)c4[C@@](C)(O)[C@H]3C[C@@H]12	-0.1*	.
Cc1oc2cc(OC(=O)N(C)C)ccc2c(=O)c1-c1nc2ccccc2s1	107.6	10.0
COc1ccc(C(CN(C)C)C2(O)CCCCC2)cc1 (centres undefined)	0.0*!	.
Cc1ccc(NP(C(C)C)C(C)C)nc1	112.6	-1.0
NCCc1ccc(F)cc1	99.1	3.0
C1=C(c2c[nH]c3ccccc23)CCN(Cc2ccccc2)C1	-0.9*	7.0
N#CC(C#N)=NNc1ccc(-n2ccc(C(F)(F)F)n2)cc1	-0.4*	-10.0
O=C1C=Cc2ccc3c4c(ccc1c24)C=CC3=O	71.6	48.0*
SMILES	Sa growth 42C	S aureus helic
CCCCCCCCCCCCCCCC[n+]1ccccc1	-0.8*	.
O=C(C1CCN(S(=O)(=O)N2CCCC2)CC1)N1CCC2(CC1)OCCO2	96.9	-9.0
Clc1ccc(COC(Cn2ccnc2)c2ccc(Cl)cc2Cl)c(Cl)c1 (centres undefined)	0.0*!	.
Cc1cc(C(=O)O)c(C)n1C(C)C	78.9	-6.0
COC(=O)c1cc(CCl)oc1C	93.7	3.0
O=C(O)c1ccccc1C(=O)Nc1cccc2ccccc12	.	8.0
C[CH2][Hg][S]c1ccccc1C(=O)O	-0.5*	.
CC12CCC(O)CC1=CCC1C2CCC2(C)C(O)/C(=C/c3ccc(F)cc3)CC12 (centres undefined)	98.3	11.0
CC(C)P(c1ccc(C#N)cc1)C(C)C	77.9	-10.0
N#CCc1ccsc1	93.8	-5.0
Cc1cccc(CN2CCN(C(=O)COc3ccccc3)CC2)c1	81.6	0.0
CN1CCN(P2(=O)CC=CC2)CC1	105.2	6.0
CCOC(=O)c1c(-c2ccccc2)n(Cc2ccccc2)c2ccc(O)c(CN(C)C)c12	-0.9*	5.0
CC(=O)[O][Hg][c]1ccccc1	-0.7*	.
CN(C)[C@@H]1C(=O)C(C(N)=O)=C(O)[C@@]2(O)C(=O)C3=C(O)c4c(O)cccc4[C@@](C)(O)[C@H]3[C@H](O)[C@@H]12	-0.6*	.
CN(C)c1ccc(/C=C2/C(=O)NC(=O)N(C3CCCCC3)C2=O)cc1	120.7	-5.0
CN(C)C(=O)Oc1cccc(NC(=O)c2cc(Cl)cc(Cl)c2)c1	102.3	.

Bioassay records: PubChem, ICCB-Longwood Screening Facility, Harvard Medical School
